Results: PubChem BioAssay (EPA / NIEHS)
Inconclusive results are not listed. Active and inactive are the calls of the source. Rule for the calls, unless noted: active = hit-call score of the fitted dose curve at least 0.9, where 1 is the maximum; inactive = score below 0.9.

Tests used:
[1] = BSK_BT_PBMCCytotoxicity: PBMC Cytotoxicity Assessment in the BioMAP Diversity Plus: BT Assay (AID 2284225); details: primary human B cells with PBMC;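 note: PBMC viability measured by Alamar Blue dye reduction fluorescence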
Method in brief: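 75,000 cells/well; cpd 1 h → SEB + TSST-1 (20 ng/mL final each) → 90 h → Alamar Blue 6 h → fluor. 546/580 nm. DMSO = neg. control/baseline.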

[2] = read-out: Secreted IgG (sIgG), gene 3500; test: BSK_BT_sIgG: BioMAP Diversity Plus: BT Assay for Secreted IgG (sIgG) Biomarker Activity (AID 2284226); details: primary human B cells with PBMC
Method in brief: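 Secreted IgG from a human primary B cell–PBMC co-culture was measured by ELISA 24 hours after dosing, with DMSO defining baseline activity.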

[3] = BSK_BT_Bcell_Proliferation: Viability Assessment in the BioMAP Diversity Plus: BT Assay for B cell Proliferation (AID 2284227); details: primary human B cells with PBMC
Method in brief: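 Human B cell/PBMC co-culture; test chemical added; 72 h; TCA fix (10%), 0.1% SRB stain, A560 for total protein as a proliferation read-out; positive-direction fit vs DMSO baseline.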

[4] = read-out: Interleukin 6 (IL6), IL6 (gene 3569); test: BSK_BT_xIL6: BioMAP Diversity Plus: BT Assay for Interleukin 6 (IL6) Biomarker Activity (AID 2284228); details: primary human B cells with PBMC
Method in brief: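 IL-6 secretion measured (Luminex xMAP) in human primary B cell + PBMC co-culture at 24 h of chemical exposure; DMSO served as negative control and activity baseline, with curves fitted for increase.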

[5] = read-out: Interleukin 17A (IL17A), IL17A (gene 3605); test: BSK_BT_xIL17A: BioMAP Diversity Plus: BT Assay for Interleukin 17A (IL17A) Biomarker Activity (AID 2284229); details: primary human B cells with PBMC
Method in brief: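 Human primary B cells plus PBMC, treated 24 h with chemicals; supernatant IL-17A quantified on Luminex xMAP beads. Gain of signal over DMSO control scored as activity.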

[6] = read-out: Tumor necrosis factor (Homo sapiens) (UniProt P01375); test: BSK_BT_xTNFa: BioMAP Diversity Plus: BT Assay for Tumor necrosis factor alpha (TNF-alpha) Biomarker Activity (AID 2284230); details: primary human B cells with PBMC
Method in brief: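 Read-out: Luminex xMAP quantitation of secreted TNF-alpha from a B cell/PBMC co-culture 24 h after compound addition. Signal analysed relative to DMSO vehicle, positive fitting direction.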

[7] = read-out: Vascular cell adhesion molecule 1 (VCAM1), VCAM1 (gene 7412); test: BSK_MyoF_VCAM1: BioMAP Diversity Plus: MyoF Assay for Vascular cell adhesion molecule 1 (VCAM1) Biomarker Activity (AID 2284231); details: primary human lung fibroblasts
Method in brief: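 VCAM-1 levels, lung fibroblasts, ELISA, 24 h exposure, increase scored relative to DMSO.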

[8] = CCTE_Mundy_HCI_Cortical_Synap_Neur_Matur_NeuriteLength: CCTE's Synaptogenesis and Neurite Maturation Assay in rat cortical cells for Neurite Length, Mundy Lab (AID 2284214)
Method in brief: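 Neurite length in rat primary cortical cultures is imaged after MAP2, synaptophysin and Hoechst staining. Dosing starts DIV 7, ending DIV 12; DMSO serves as negative control and baseline.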

[9] = CCTE_Mundy_HCI_Cortical_Synap_Neur_Matur_NeuriteSpotCountPerNeuron: CCTE's Synaptogenesis and Neurite Maturation Assay in rat cortical cells for Neurite Spot Count per Neuron Count, Mundy Lab (AID 2284215)
Method in brief: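 Developing rat cortical neurons, with glia suppressed by AraC, are exposed to chemicals from DIV 7 to DIV 12. Automated fluorescence imaging of MAP2-labelled neurites and synaptophysin puncta yields a count per neuron, normalised against DMSO wells.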

[10] = CCTE_Mundy_HCI_Cortical_Synap_Neur_Matur_SynapseCount: CCTE's Synaptogenesis and Neurite Maturation Assay in rat cortical cells for Synapse Count, Mundy Lab (AID 2284218)
Method in brief: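 Synapse count per neuron is measured in rat cortical neurons exposed to chemicals between DIV 7 and DIV 12, with glial growth arrested by AraC at DIV 5. Synaptophysin and MAP2 staining is imaged automatically; activity is fitted relative to DMSO.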

[11] = CCTE_Mundy_HCI_Cortical_Synap_Neur_Matur_NeuriteCount: CCTE's Synaptogenesis and Neurite Maturation Assay in rat cortical cells for Neurite Count, Mundy Lab (AID 2284222);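 note: exposure from day 7 to day 12 in vitro with readout at day 12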
Method in brief: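 Rat cortical neurons, 96-well; AraC DIV 5; chemical + media change DIV 7; end DIV 12. Fix PFA/Hoechst, anti-MAP2 + anti-synaptophysin IF. HCI neurite count vs DMSO baseline.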

[12] = CCTE_Mundy_HCI_Cortical_Synap_Neur_Matur_CellBodySpotCount: CCTE's Synaptogenesis and Neurite Maturation Assay in rat cortical cells for Cell Body Spot Count, Mundy Lab (AID 2284223)
Method in brief: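 Chemicals were applied to AraC-treated rat primary cortical cells at DIV 7 and measured at DIV 12. Fixed cells were labelled for MAP2, synaptophysin and nuclei, and high-content imaging gave cell body synaptophysin spot counts per neuron relative to DMSO.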

[13] = CCTE_Mundy_HCI_hNP1_Pro_ResponderAvgInten: CCTE's Proliferation Assay in human neuroprogenitor cells, Mundy Lab (AID 2284224; active = hit-call score of the fitted dose curve at least 0.9, where 1 is the maximum;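 note: human neural progenitor cells hNP1 derived from WA09 embryonic stem cells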)
Method in brief: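 Proliferation was scored as BrdU labelling intensity in human neural progenitors derived from WA09 embryonic cells, measured 26.25 hours after chemical dosing. Activity was fitted relative to DMSO.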

Tumor necrosis factor (Homo sapiens), sequence (P01375 whole entry, looked up): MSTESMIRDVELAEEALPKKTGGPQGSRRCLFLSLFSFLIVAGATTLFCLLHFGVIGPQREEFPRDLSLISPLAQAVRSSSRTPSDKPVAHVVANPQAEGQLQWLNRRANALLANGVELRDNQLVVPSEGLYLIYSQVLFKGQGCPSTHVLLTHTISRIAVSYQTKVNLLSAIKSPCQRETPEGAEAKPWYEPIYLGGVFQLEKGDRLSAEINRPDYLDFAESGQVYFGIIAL

Q: For `c1ccc2cc(Nc3ccc(Nc4ccc5ccccc5c4)cc3)ccc2c1`, which outcome [1] is on record?
A: inactive

Q: And the outcome [2]?
A: inactive

Q: What about the outcome [3] of the same molecule?
A: inactive

Q: And the AC50 [4]?
A: 1.12 µM (active)

Q: And the outcome [5]?
A: inactive

Q: And the outcome [6]?
A: inactive

Q: What about the outcome [7] of the same molecule?
A: inactive

Q: Which outcome [1] does the source give for `CC1(C)C2=CCCC(C)(C)[C@]23CC[C@H]1C3` here?
A: inactive

Q: What about the AC50 [2] of the same molecule?
A: 20 µM (active)

Q: What about the outcome [3] of the same molecule?
A: inactive

Q: What about the outcome [4] of the same molecule?
A: inactive

Q: What about the outcome [5] of the same molecule?
A: inactive

Q: What about the outcome [6] of the same molecule?
A: inactive

Q: And the AC50 [7]?
A: 31.9 µM (active)

Q: What does the source list for `CN(C)CCOC(C)(c1ccccc1)c1ccccn1` (stereo unspecified)?
A: outcome [8]: inactive; outcome [9]: inactive; outcome [10]: inactive; outcome [11]: inactive; outcome [12]: inactive; outcome [13]: inactive

Q: With `CN(C)C(=O)Nc1ccc(Oc2ccc(Cl)cc2)cc1` as the molecule, how does the outcome [1] read?
A: inactive

Q: What about the AC50 [2] of the same molecule?
A: 20 µM (active)

Q: And the outcome [3]?
A: inactive

Q: What about the outcome [4] of the same molecule?
A: inactive

Q: What about the outcome [5] of the same molecule?
A: inactive

Q: What about the outcome [6] of the same molecule?
A: inactive

Q: And the outcome [7]?
A: inactive

Q: Which outcome [1] does the source give for `CCCCCCCCCCCCCCCC(=O)OC/C=C(C)/C=C/C=C(C)/C=C/C1=C(C)CCCC1(C)C` here?
A: inactive

Q: What about the AC50 [2] of the same molecule?
A: 20 µM (active)

Q: And the outcome [3]?
A: inactive

Q: And the AC50 [4]?
A: 31.2 µM (active)

Q: What about the outcome [5] of the same molecule?
A: inactive

Q: And the outcome [6]?
A: inactive

Q: What about the outcome [7] of the same molecule?
A: inactive

Q: For `O=C1c2ccccc2C(=O)c2c(O)ccc(O)c21`, which AC50 [1] is on record?
A: 11 µM (active)

Q: What about the AC50 [2] of the same molecule?
A: 0.36 µM (active)

Q: What about the AC50 [3] of the same molecule?
A: 11.8 µM (active)

Q: What about the AC50 [4] of the same molecule?
A: 0.0172 µM (active)

Q: What about the outcome [5] of the same molecule?
A: inactive

Q: What about the AC50 [6] of the same molecule?
A: 11 µM (active)

Q: What about the outcome [7] of the same molecule?
A: inactive

Q: What does the source list for `CCN(CC)C(=O)N(CC)CC`?
A: outcome [1]: inactive; outcome [2]: inactive; outcome [3]: inactive; outcome [4]: inactive; outcome [5]: inactive; outcome [6]: inactive; outcome [7]: inactive

Q: Which outcome [1] does the source give for `CC(=O)c1c(C)c([N+](=O)[O-])c(C(C)(C)C)c([N+](=O)[O-])c1C` here?
A: inactive

Q: What about the AC50 [2] of the same molecule?
A: 30.5 µM (active)

Q: What about the outcome [3] of the same molecule?
A: inactive

Q: And the outcome [4]?
A: inactive

Q: And the outcome [5]?
A: inactive

Q: What about the outcome [6] of the same molecule?
A: inactive

Q: And the outcome [7]?
A: inactive

Q: Which outcome [1] does the source give for `CC=Cc1ccc(OCC)c(O)c1` here?
A: inactive

Q: And the AC50 [2]?
A: 12.9 µM (active)

Q: What about the outcome [3] of the same molecule?
A: inactive

Q: What about the outcome [4] of the same molecule?
A: inactive

Q: And the outcome [5]?
A: inactive

Q: And the outcome [6]?
A: inactive

Q: What about the outcome [7] of the same molecule?
A: inactive

Q: With `CC(=O)C1(C)CC2=C(CCCC2(C)C)CC1C` (stereo unspecified) as the molecule, how does the AC50 [1] read?
A: 31.9 µM (active)

Q: And the AC50 [2]?
A: 28.8 µM (active)

Q: And the AC50 [3]?
A: 34.7 µM (active)

Q: And the AC50 [4]?
A: 28.5 µM (active)

Q: And the AC50 [5]?
A: 26 µM (active)

Q: And the AC50 [6]?
A: 30.3 µM (active)

Q: And the AC50 [7]?
A: 12.1 µM (active)

Q: Which outcome [1] does the source give for `c1ccc(CCc2ccccc2)cc1` here?
A: inactive

Q: What about the outcome [2] of the same molecule?
A: inactive

Q: And the outcome [3]?
A: inactive

Q: What about the outcome [4] of the same molecule?
A: inactive

Q: What about the outcome [5] of the same molecule?
A: inactive

Q: And the outcome [6]?
A: inactive

Q: What about the AC50 [7] of the same molecule?
A: 31 µM (active)
